According to PubChem BioAssay AID1814 (Broad Institute, 2009):
Hit rate of the full screen: of about 300,000 compounds, about 22,000 (7.3%) were called active. Not shown: some 2% with an inconclusive outcome. Rule as the data show it: active = activity score below about -60%; inconclusive = mostly about -28% to -61%; inactive = positive scores. This excerpt belongs to a sample that is enriched for actives.

Assay: Activators via SNCA 5'UTR binding, MLPCN (AID 1814)
Conditions: alpha-synuclein 5'UTR reporter, activators screen; stronger effect = lower value; tested at 7.5 µM

| Structure (SMILES) | activity score |
| --- | --- |
| Cc1ccc(NC(=O)C(=O)NCc2ccco2)c(C)c1 | -101% (active) |
| CCC(C)c1ccc(NC(=S)NCc2ccccn2)cc1 (stereo unspecified) | -123% (active) |
| Cc1cccc2cc3c(N)c(C(=O)N4CCCc5ccccc54)sc3nc12 | 85.2% (inactive) |
| CCOC(=O)c1c(NC(=O)c2ccc(Br)o2)sc2c1CCCC2 | -64.9% (active) |
| Cc1ccc(-c2cc(=O)c3ccc(F)cc3[nH]2)cc1 | -68.9% (active) |
| COc1cc(CNc2ncn[nH]2)ccc1OCc1ccccc1C | -65.6% (active) |
| COc1cccc(/C=N/Nc2ncc(C(F)(F)F)cc2Cl)c1O | 76.7% (inactive) |
| Nc1[nH][nH]c(=O)c1N=Nc1ccc2c(c1)OCO2 | -112% (active) |
| O=C(N/N=C/c1ccc([N+](=O)[O-])o1)c1cccc(S(=O)(=O)N2CCOCC2)c1 | -81.1% (active) |
| O=C(CSC(=S)N1CCCCC1)c1c(F)cccc1F | -175% (active) |
| O=C(Nc1ccccc1)Nc1ccc(C(F)(F)F)cn1 | -120% (active) |
| CCn1ccnc1CN(C)Cc1nc(-c2ccc3c(c2)OCO3)no1 | -80.6% (active) |
| CSc1nc(N(C)NC(=O)c2cccc(C)c2)c2ccccc2n1 | 114% (inactive) |
| O=C(Nc1ccc([N+](=O)[O-])cc1)C1CC12CCC2 (stereo unspecified) | -78.2% (active) |
| CCOC(=O)/C(C#N)=C/c1ccc(OCC(=O)Nc2ccccc2)c(OC)c1 | -119% (active) |
| NS(=O)(=O)c1ccc(Nc2nc(-c3ccccc3)cs2)cc1 | -117% (active) |

| Structure (SMILES) | activity score |
| --- | --- |
| Cc1c(N=Nc2ccc(N(C)C)cc2)c(=O)n(-c2ccccc2)n1C | -101% (active) |
| CCCCOc1ccc(-c2nnc(-c3ccco3)o2)cc1 | 60.2% (inactive) |
| CCOC(=O)c1c(C)[nH]c(C2=NNC(=NC(C)COC)SC2)c1C (stereo unspecified) | -98.9% (active) |
| Cc1nc2cc(NCc3cccs3)ccc2n1C | -107% (active) |
| COc1cc(/C=C2/C(=O)ON=C2C)ccc1OCc1ccccc1F | -183% (active) |
| COc1ccc2[nH]c(=O)c(-c3noc(-c4ccc(F)cc4)n3)cc2c1 | -111% (active) |
| CCn1c(/C=C/c2ccc([N+](=O)[O-])o2)nc2ccccc2c1=O | -353% (active) |
| Cc1ccc(N=C2NC(=O)/C(=C/C=C/c3ccco3)S2)cc1C | -81.5% (active) |
| COC(=O)/C(=C1\Oc2ccc(C(C)(C)C)cc2S1)C(F)(F)F | -189% (active) |
| CN(C)c1ccnc2sc(C(=O)c3ccccc3)c(N)c12 | -138% (active) |
| Fc1ccc(COc2ccc(-c3nnco3)cc2)cc1 | -126% (active) |
| COc1ccc2c(c1)O/C(=C\c1ccccc1O)C2=O | -94.2% (active) |
| CC(=O)Nc1ccccc1C(=O)C(=O)Nc1ccc(F)cc1 | -64.9% (active) |
| CN(Cc1ccccc1)C(=O)CSc1nc2ccccc2[nH]1 | -93.7% (active) |
| COc1ccc(C2NC(=O)c3ccccc3N2)cc1 (stereo unspecified) | -70.6% (active) |
